Source: PubChem BioAssay
KB-3-1 cytotox: KB-3-1 parental cell cytotoxicity | 400,000 tested, 1.4% active | KB-3-1 viability, CellTiter-Glo ATP luminescence, 72 h | Potency, µM (highest dose often 46.1 µM), actives largely listed as cytotoxic | AID 1347075; also: % is scaled to controls: 0 for no effect and ±100 for the full control effect; nearly all actives have a fitted effect of over 60% in size
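Cytotoxicity in the drug-sensitive parental line KB-3-1 was scored as loss of CellTiter-Glo luminescence following 72 h incubation with compound. Values come from curve fitting of normalized concentration-response data.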
HT1080 IDH1KD tx: kills HT-1080 cells with IDH1 knockdown. Potency, µM (highest dose often 46.1 µM), inactives show at the top dose activity, negative = toxicity, hits mostly cytotoxic. 360,000 tested, 2% active. HT-1080 IDH1 knockdown viability, ATP luminescence, 48 h;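 also: 0% = DMSO wells and -100% = cell-free medium wells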
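HT-1080-IDH1KD cells (IDH1 knocked down), 750/well in RPMI with 5% FBS, treated with compound 48 h at 37 degrees C. Viability by CellTiter-Glo luminescence, normalised to DMSO and no-cell wells; concentration-response curves classed.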
KB-V1 cytotox: kills drug-selected multidrug resistant KB-V1 cells | KB-V1 MDR cells viability, CellTiter-Glo, 72 h | Potency, µM (top dose mostly 46.1 µM), hits mostly cytotoxic | 400,000 tested, 3.4% active | AID 1347076; also: % is scaled to controls: 0 for no effect and ±100 for the full control effect; nearly all actives have a fitted effect of over 60% in size
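Potencies derive from concentration-effect curves fitted to normalized luminescence (CellTiter-Glo) of KB-V1 cells treated for 72 h at 37 degrees C in phenol-red-free DMEM containing 10% FBS.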
MCF10A rereplic: DNA re-replication induction in MCF 10a cells; 350,000 tested, 2.9% active; AID 624296; MCF 10A DNA re-replication, Hoechst nuclear intensity, 48 h; Potency, µM (titrated, usually from 46.1 µM), without a hit: at the top dose activity, positive = re-replication, most hits filed as activators; also: % of control where 0% means no effect; nearly all actives have a fitted effect of over 50% in size
HT1080-NT tox: kills 2HG-producing HT-1080-NT fibrosarcoma cells. Potency, µM (doses to about 46.1 µM), for the others: at the top dose activity, negative = less viability, hits mostly cytotoxic. HT-1080-NT fibrosarcoma viability, CellTiter-Glo ATP luminescence, 48 h. 360,000 tested, 1.6% active;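 also: NT is the 2HG producing partner of a matched IDH1 knockdown line; 0% = DMSO-treated cells and -100% = media-only wells without cells; nearly all actives have a fitted effect of over 55% in size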
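Compounds were tested in concentration-response format on HT-1080-NT cells for 48 hours at 37 degrees C. Cell viability came from CellTiter-Glo luminescence; curves were classified by r2, response magnitude and activity.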
SW480 rerep: induces DNA re-replication in SW480 colon adenocarcinoma cells; Potency, µM (titrated, usually from 46.1 µM), inactives show at the top dose re-replication activation, most hits filed as activators; SW480 DNA re-replication, Hoechst DNA content imaging, 48 h; 340,000 tested, 1.8% active; also: % of control where 0% means no effect; nearly all actives have a fitted effect of over 55% in size
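Cells (250 per well) received 23 nL compound or DMSO by pin tool and were kept 48 hr at 37 C, 5% CO2. Nuclei were then stained with Hoechst for 40 min and scanned for DNA content.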
The depositor's hits bear a star; i = inactive; ? = inconclusive; / = no result shown; ! = not confirmed by another sample. The list is not random: actives were taken first. Their share in the collection is about 7.9%. Calls follow the shape of the dose curve; as a rule, active = well fitted curve in the direction sought with a large enough effect; inconclusive = small, poorly fitted or top-dose-only effect, or another doubt; inactive = no such curve, though single readings can be large; an effect the other way counts as inactive or inconclusive. Potency is read from the fitted curve at half-maximal effect.

SMILES	KB-3-1 cytotox	HT1080 IDH1KD tx	KB-V1 cytotox	MCF10A rereplic	HT1080-NT tox	SW480 rerep
Cc1ccc(S(=O)(=O)n2nccc2-c2c(-c3ccccc3)noc2C)cc1	?	?	?	12µM*	?	13µM*
C/C(=N\NC(=S)NCc1ccccc1)c1ccccc1	i	-13%	i	5%	2%	14%
COc1ccc(-c2nc(SCC(=O)NC3CCCCC3)n[nH]2)cc1	?	-21%	?	?	-4%	16µM*
COc1ccc(CC2C(=O)NC(C)C(=O)N(C)C3Cc4ccc(cc4)Oc4cc(ccc4O)CC(C(=O)NC(C)C(=O)NC(C)C(=O)N2C)N(C)C3=O)cc1 (stereo not given)	0.23µM*	0.16µM*	i	?	0.33µM*	4.6µM*
CC1(C)CC(=O)C2=C(C1)OC(N)=C(C#N)C2C1CC=CCC1 (stereo not given)	i	-9%	16µM*	0%	26%	0%
N#CC1(NC(=O)Cn2ncc(Cl)c(Cl)c2=O)CCCCC1	?	9.2µM*	i	4.5µM*	5.8µM*	-53%
OC(c1ccc(F)c(F)c1)c1nc(-c2cccc3cccnc23)cs1 (stereo not given)	i	1%	i	/	-2%	/
O=c1c2nncn2ccn1-c1ccc(F)c(F)c1	i	/	i	/	/	/
COc1ccc(-c2csc3nc(-c4ccccc4OC)oc(=O)c23)cc1	i	?	i	21µM*	?	16µM*
O=C(CC[C@H]1O[C@@H](n2ccc(=O)[nH]c2=O)[C@H](O)[C@@H]1O)N[C@@H](Cc1ccccc1)C(=O)NCC1CCCO1 (stereo not given in full)	i	22%	7.3µM*	/	?	/
CCC1(C)CC2(CCCN(CCC(=O)c3ccccc3)C2)CCO1 (stereo not given)	i	5%	i	21µM*	3%	11%
CN(C)c1ccc(C(c2ccc(N(C)C)cc2)C(O)c2ccccc2)cc1 (stereo not given)	i	16%	16µM*	23%	11%	-3%
COc1ccc(CN([C@H](CO)CC(C)C)S(=O)(=O)N(Cc2ccccc2)[C@H](CO)CC(C)C)cc1	?	6.5µM*	16µM*!	267%	16µM*	-17%
Cc1ccc(-c2nnc(NCc3nc4ccccc4[nH]3)c3ccccc23)cc1S(=O)(=O)N1CCOCC1	i	-5%	i	25%	-3%	7%
Cc1ccc(C)c(CN2C(=O)c3ccccc3S(=O)c3ccc(C(=O)N4CCN(c5ccccn5)CC4)cc32)c1 (stereo not given)	10µM*	-12%	?	?	?	20%
COc1ccc(/C=C2\N=C(SC)N(c3ccccc3OC)C2=O)cc1	?	?	i	?	1%	18µM*
O=C(O)CCC(=O)OCCN(Cc1ccc(Oc2ccc([N+](=O)[O-])cc2)cc1)C(=O)C(Cl)Cl	i	-5%	23µM*	8%	4%	-1%
CC1CCc2onc(C(=O)NCc3ccco3)c2C1 (stereo not given)	?	13µM*	?	?	18µM*	?
COc1ccc(C(C(=O)Nc2ccc3c(c2)OCCO3)n2c(=O)c(-c3ccco3)nc3ccccc32)cc1 (stereo not given)	?	13µM*	?	/	?	/
CCOC(=O)c1c(-c2ccc(OC)cc2)csc1/N=C/C1C(=O)CCCC1=O	i	18µM*	i	?	?	?
Cc1ccc(CNC(=O)C2CCC(CNS(=O)(=O)c3ccc(C)cc3)CC2)cc1 (stereo not given)	i	/	?	/	/	/
COC(=O)c1[nH]c2ccc(Br)cc2c1NC(=O)C(C)N1CCN(C2CCCCC2)CC1 (stereo not given)	?	21µM*	?	7%	?	?
Cc1cc(C)cc(-n2c(SCC(N)=O)nc3c([nH]c4ccccc43)c2=O)c1	i	/	i	/	/	/
CC1(C(=O)NS(=O)(=O)c2ccccc2Cl)CCN1C(=O)C/C=C/c1ccccc1 (stereo not given)	i	-1%	i	/	14%	/
CCN(CC)CCCNc1ccc(-c2nnc(-c3ccc(OCC(C)C)cc3)o2)cn1	21µM*	?	?	?	-8%	21µM*
CCOc1ccccc1NC(=O)c1cc2c(=O)oc3ccccc3c2s1	i	/	i	/	/	/
Cc1cccc(N2CCN(C(=O)C3CCN(S(=O)(=O)c4ccc5c(c4)oc(=O)n5C)CC3)CC2)c1C	i	/	i	/	/	/
COc1ccccc1NS(=O)(=O)c1ccc(-c2cnc(C3CC3)o2)cc1	1µM*	0.73µM*	?	?	?	0%
